Hit rate of the full screen: of about 200,000 compounds, about 18,000 (9%) were called active. Only a selection was taken, and actives are over-represented in it overall. Values without a mark were called inactive. Cut-off read from the data, not from the text of the source: active = inhibition above about 50%; inactive = the rest.
test: antileishmanial activity against promastigotes – primary screen (AID 1063); settings: Leishmania major promastigotes, resazurin fluorescence viability; at 10 µM; hits give high values;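 note: promastigotes grown with compound for 44 hours at 28 °C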

Row | SMILES | inhibition
1 | COc1ccc(C(=O)N/N=c2\oc3ccccc3cc2C(N)=O)cc1 | 10.2%
2 | CCOc1ccccc1Nc1ccc(C(=O)O)cc1[N+](=O)[O-] | -1.36%
3 | COc1ccc(CCNS(=O)(=O)c2ccc(F)cc2)cc1OC | -4.28%
4 | Cc1ccccc1N1CCN(CCCOc2ccc3c(C)cc(=O)oc3c2)CC1 | 42.5%
5 | O=C(CC1C(=O)NCCN1Cc1ccc(-c2ccccc2)cc1)NCc1ccncc1 (stereo not given) | -2.72%
6 | CN1CCN(c2nc(Nc3ccc(O)cc3)nc3ccccc23)CC1 | 99.9% (active)
7 | CCC(C)(C)c1ccc(OCC(=O)N(C)C)c(C(C)(C)CC)c1 | 18.1%
8 | COc1ccccc1N1CCN(C(=O)c2cn(-c3ccccc3)nc2-c2cccnc2)CC1 | 84.2% (active)
9 | COc1cc(/C=N/NC(=O)c2cc(C)n(-c3ccc(F)cc3)c2C)cc(OC)c1O | 3.76%
10 | Cc1nc(C)c(C(=O)N(c2ccc(C)c(C)c2)C(C(=O)NCc2ccco2)c2ccccc2)s1 (stereo not given) | -1.53%
11 | CC(c1ccco1)N(C(=O)c1ccc(S(=O)(=O)N2CCCCC2)cc1)c1ccccn1 (stereo not given) | 89.7% (active)
12 | COc1cc(SC)ccc1C(=O)NCCOc1ccccc1Cl | 1.79%
13 | O=C(CSc1nnc(-c2ccc([N+](=O)[O-])cc2)o1)Nc1ccccn1 | 6.18%
14 | COC(=O)c1ccc(NC(=O)CSc2nnc(-c3ccncc3)n2C)cc1 | 5.08%
15 | COc1cc2c(cc1OC)CN(C(=O)c1ccc(S(=O)(=O)N3CCCCCC3)cc1)CC2 | 24.6%
16 | COc1ccc(C(=O)Nc2ccc(-n3nncc3C(C)(C)C)cc2)cc1 | -0.36%
17 | Cc1cccc(N2CCN(c3ccc(C(N)=O)cc3[N+](=O)[O-])CC2)c1C | 2.25%
18 | COc1ccc(C(C)=O)cc1CSc1nc2nc(C)cc(C)n2n1 | -4.13%
19 | CCOc1ccc(CN2CCN(Cc3ccc(C)o3)CC2CCO)cc1 (stereo not given) | -0.08%
20 | O=C(Nn1cnc2ccccc2c1=O)c1ccccc1 | -0.77%
21 | CN(C)C(=O)c1cccn(Cc2cccc(C(F)(F)F)c2)c1=O | -8.4%
22 | CCOC(=O)C1(Cc2cccc(OC)c2)CCN(C(C)CC(C)(C)O)CC1 (stereo not given) | -1.48%
23 | COc1ccccc1N(C)S(=O)(=O)c1ccc(Cl)c(C(=O)N2CCC(C(N)=O)CC2)c1 | -3.28%
24 | O=C(NCCCN1CCOCC1)c1ccc([N+](=O)[O-])cc1[N+](=O)[O-] | 57.7% (active)

Row | SMILES | inhibition
25 | CC(C)OC(=O)CN1C(=O)C(=O)c2ccccc21 | 88% (active)
26 | Cc1cccc(Nc2ccccc2C(=O)NCc2ccco2)c1C | 38.2%
27 | CCN(CCn1cccn1)C(=O)CC1C(=O)NCCN1Cc1cccc(OC)c1OC (stereo not given) | 5.31%
28 | CC(C)C(=O)Nc1cccc(NC(=O)c2ccc([N+](=O)[O-])cc2Cl)c1 | 6.59%
29 | CC(=O)NC(Cc1ccc(F)c(F)c1)C(=O)NC1CCN(C(=O)c2ccc(C)cc2)CC1 (stereo not given) | -6.89%
30 | CCc1ccccc1NC(=O)CSc1nnc(-c2ccncc2)o1 | -6.71%
31 | CC1Cc2ccccc2N1C1=CC(=O)CC(C)(C)C1 (stereo not given) | 7.71%
32 | COc1ccc(C)cc1NC(=O)C(OC(=O)c1cccc(S(=O)(=O)N(C)c2ccccc2)c1)c1ccccc1 (stereo not given) | 97.6% (active)
33 | C=CCn1c(SCn2nnc3ccccc3c2=O)nnc1-c1ccc(Cl)cc1 | 1.86%
34 | CNC(=O)NC(=O)CSc1nnc(-c2ccc(F)cc2)n1CC1CCCO1 (stereo not given) | -2.36%
35 | O=C(Nc1ccc(-c2ccc3nncn3n2)cc1)C1CCCCC1 | -4.63%
36 | CCOC(=O)C1CCN(S(=O)(=O)c2cc(F)ccc2OC)CC1 | 6.21%
37 | COC(=O)c1cc(C(=O)CSc2nc(C)cc(C)n2)ccc1O | -2.37%
38 | COc1ccc2nc(/N=C(\N)NC(=O)Nc3ccccc3)nc(C)c2c1 | 99.9% (active)
39 | CC(=O)Nc1ccccc1OC(=O)N1CCOCC1 | -2.48%
40 | CCOC(=O)C1=C(C)N=c2s/c(=C\C(=O)OC)c(=O)n2C1c1ccc(OC)cc1 (stereo not given) | 18.8%
41 | COc1ccccc1NC(=O)CCSc1nnc(-c2ccc(O)cc2)o1 | -3.54%
42 | NC(=O)COC(=O)/C=C/c1ccc2ccccc2n1 | 8.85%
43 | CN(C)S(=O)(=O)c1cccc(NC(=O)COC(=O)/C=C/c2cccs2)c1 | -4.76%
44 | O=C(Nc1ccccc1)Nc1nc2ccccc2s1 | -0.32%
45 | Cc1noc(/C=C/c2ccco2)c1S(=O)(=O)N1CCC(C(=O)N2CCc3ccccc32)CC1 | 66.6% (active)
46 | Cc1ccc(S(=O)(=O)c2ccc(Oc3ccccc3)cc2)cc1 | -3.38%
47 | COc1ccccc1NC(=O)CSc1nnc(C)n1CC1CCCO1 (stereo not given) | -2.8%
48 | CC(O)CN(Cc1ccc(Cl)cc1)CC(C)O (stereo not given) | -7.47%

Row | SMILES | inhibition
49 | CN1CCN(NC(=O)c2ccc(S(=O)(=O)N3CCCCCC3)cc2)CC1 | -0.39%
50 | CN(C)C(=O)c1nc2ccc(Cl)cn2c1CN1CCN(c2ncccn2)CC1 | 7.72%
51 | Cc1cc2c(cc1C)[n+](C)cn2CC(O)COCC1CC=CCC1 (stereo not given) | -1.67%
52 | O=[N+]([O-])c1cc(S(=O)(=O)CCCN2CCOCC2)ccc1F | 1.38%
53 | CCn1c(SCC(=O)Nc2nccs2)nnc1-c1ccco1 | 0.22%
54 | CCc1c(O)cc2n(c1=O)-c1ccccc1C2(C)C | 51.1% (active)
55 | CCOC(=O)C1=C(CC)Nc2ccccc2N=C1N | -8.37%
56 | S=C1SCN(CCN2CCOCC2)CN1Cc1ccccc1 | 86.7% (active)
57 | OCC1(Cc2ccccc2C(F)(F)F)CCN(Cc2cccc3cnccc23)CC1 | 88.2% (active)
58 | OC(COc1ccc2ccccc2c1)CN1CCOCC1 (stereo not given) | 59.9% (active)
59 | CC(C)n1c(-c2ccncc2)n[nH]c1=S | -1.76%
60 | COc1ccccc1N(C(=O)Cn1nnc2ccccc21)C(C(=O)NCc1ccco1)c1ccc(C)o1 (stereo not given) | -2.13%
61 | Cc1ccc(S(=O)(=O)N2CCOCC2)cc1C(=O)OC1CCCCC1=O (stereo not given) | 1.9%
62 | CN(C)S(=O)(=O)N1CCN(c2ccc([N+](=O)[O-])cc2)CC1 | -7.87%
63 | COc1ccc(CCNc2ncnc3nc[nH]c23)cc1OC | 5.03%
64 | COC(=O)N/N=C/c1ccc(/C=N/NC(=O)OC)cc1 | -5.23%
65 | CCCCN(CC)CCNC(=O)CCNC(=O)Cn1ccc2ccccc2c1=O | 0.35%
66 | COc1ccccc1N1CCN(C(=O)c2cc(-c3ccc(Br)cc3)on2)CC1 | -7.17%
67 | O=C(NCc1ccncc1)NC12CC3CC(CC(C3)C1)C2 | 1.04%
68 | CCN1CCN(c2ccc(NC(=O)c3cnccn3)cc2)CC1 | -5.28%
69 | Cc1cc(N)n2nc(-c3ccc(C(C)(C)C)cc3)cc2n1 | 80.3% (active)
70 | COc1cc2c(cc1O)[C@H](Cc1ccc(Oc3cc(C[C@@H]4NCCc5cc(OC)c(O)cc54)ccc3O)cc1)NCC2 | 2.59%
71 | Cn1cc(/C=C/C(=O)N2CCCC(C(=O)c3ccc(C(F)(F)F)cc3)C2)cn1 (stereo not given) | -7.13%
72 | O=C1/C(=C/c2cccs2)CCC1C1CCCC1 (stereo not given) | -9.7%

Row | SMILES | inhibition
73 | O=C(CSc1nc2ccccc2o1)N1CCN(c2ccc(Cl)cc2)CC1 | 0.01%
74 | CC(=O)Nc1cccc([N+](=O)[O-])c1 | -0.87%
75 | CN(C)c1ccc(/C=N/N(Cc2ccccc2)c2ccccc2)cc1 | 3.58%
76 | Cn1c(=O)n(C)c2cc(NS(=O)(=O)c3ccc(F)cc3)ccc21 | 4.59%
77 | C=CCNc1scc(-c2ccccc2)[n+]1CC=C | 9.84%
78 | Clc1cccc(-c2nc(NCC3CCCO3)c3ccccc3n2)c1 (stereo not given) | 76.4% (active)
79 | COC(=O)c1ccc(CN2CCN(CCCc3ccccc3)C(CCO)C2)cc1 (stereo not given) | 83.9% (active)
80 | CCn1c(NC(=O)c2ccccc2)c(-c2cccs2)c(=O)c2ccccc21 | 0.95%
81 | COc1cc(/C=C/C(=O)OCC(=O)N2CCOCC2)ccc1OCC#N | -11.6%
82 | Cn1c(=O)c2cc(S(=O)(=O)NCCC(=O)Nc3ccc(F)cc3F)ccc2n(C)c1=O | 8.04%
83 | Cc1ccc(SCCC(=O)NC(C(C)C)C(C)C)cc1 | 59.5% (active)
84 | O=C(CSc1nnc(Nc2ccccc2)s1)Nc1cccnc1Cl | 66.3% (active)
85 | CC(=O)NC(CC(=O)O)c1ccc(F)cc1 (stereo not given) | -5.31%
86 | CSc1ccc(CN2C(=O)NC3(CCCCCC3)C2=O)cc1 | 9.1%
87 | CN(C)S(=O)(=O)c1cccc(NC(=O)COC(=O)C2(c3ccccc3F)CCCC2)c1 | 28.6%
88 | COc1ccc(Cl)cc1N(CC(=O)N/N=C/c1ccc(OCC(N)=O)cc1)S(C)(=O)=O | 30.9%
89 | Cc1ccc(C(=O)Nc2sc(Cc3ccc4c(c3)OCO4)c(C)c2C(N)=O)cc1 | -6.82%
90 | Cc1ccc(C(=O)COC(=O)CCCC(=O)NC2CCCCC2)cc1[N+](=O)[O-] | 33.2%
91 | CN(C)S(=O)(=O)c1cccc(NC(=O)COC(=O)c2cc(=O)[nH]c(=O)[nH]2)c1 | -5.88%
92 | COc1ccc(-c2n[nH]c(C)c2-c2ccc(OC)c(OC)c2)c(O)c1 | 4.64%
93 | Cc1nc2cc(NCc3cccs3)ccc2n1C | 9.59%
94 | COc1cccc(OC)c1C(=O)Nc1ccc(N2CCCCC2)cc1 | -1.53%
95 | CC(C)Cn1c(CCC(=O)O)ccc1-c1cccs1 | 95.5% (active)

Reference: PubChem BioAssay AID1063 (University of Pittsburgh Molecular Library Screening Center, 2008)
